In PubChem BioAssay (Tox21):
Inconclusive results are not listed. Where a structure was tested more than once in an assay, its records may differ in their call. Calls of active or inactive are those of the source. Calls follow the shape of the dose curve; as a rule, active = well fitted inhibition curve with a large enough effect in the repeat runs; inconclusive = weak or mixed curves; inactive = no such curve, though single readings can be large or run the other way.

molecular target: Cytochrome P450 1A2 (Homo sapiens) (UniProt P05177); test: Cytochrome P450 Family 1 Subfamily A Member 2 (CYP1A2) small molecule antagonists: luciferase reporter qHTS assay (AID 1671199); details: P450-Glo CYP1A2 enzyme, luciferin luminescence, 1 h; series mostly up to 115 µM; also: nearly all actives have a fitted effect of over 50% in size
Sequence (P05177 whole entry, looked up): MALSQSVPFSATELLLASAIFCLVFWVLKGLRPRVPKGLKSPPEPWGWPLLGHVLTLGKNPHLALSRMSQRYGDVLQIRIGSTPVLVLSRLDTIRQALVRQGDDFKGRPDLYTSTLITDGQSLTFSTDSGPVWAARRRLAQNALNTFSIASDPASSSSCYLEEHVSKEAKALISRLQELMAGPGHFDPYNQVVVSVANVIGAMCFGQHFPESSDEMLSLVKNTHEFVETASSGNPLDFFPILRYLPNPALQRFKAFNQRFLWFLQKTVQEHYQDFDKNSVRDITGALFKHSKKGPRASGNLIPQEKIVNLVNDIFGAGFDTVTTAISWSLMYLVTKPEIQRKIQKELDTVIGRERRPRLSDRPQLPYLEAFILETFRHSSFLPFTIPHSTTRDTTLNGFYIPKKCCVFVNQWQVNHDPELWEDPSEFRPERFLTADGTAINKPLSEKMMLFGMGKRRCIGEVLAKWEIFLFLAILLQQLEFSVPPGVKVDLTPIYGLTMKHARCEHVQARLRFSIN
Text: National Center for Advancing Translational Sciences [NCATS]
U.S. Environmental Protection Agency [EPA]
National Institutes of Environmental Health Sciences [NIEHS]
National Toxicology Program [NTP]
U.S. Food and Drug Administration [FDA]
Cytochrome P450 (CYP) enzymes are membrane-bound hemeproteins that play a key role in metabolism of drugs and xenobiotics. Evaluation of the effect of chemicals on CYP isozymes is useful to minimize the adverse drug reactions and toxicities in drug development process. Tox21 chemicals were tested for their effect on CYP enzyme activities by using P450-Glo (TM) screening systems (Promega Corporation, Madison, WI). These systems provide a luminescent method containing proluciferin substrates and are converted to luciferin products by CYP isozymes. The luciferin products formed are detected with a luciferin detection reagent, and the amount of light produced is proportional to CYP activity. P450-Glo (TM) CYP1A2 screening system (Catalog. No. V9770) was used to detect the compounds that interfere in CYP1A2 activity. The positive control compound used for CYP1A2 assay is furafylline (Sigma-Aldrich, St. Louis, MO).
Tox21 Assay Protocol Summary:
Two ul of enzyme-substrate mix was dispensed into medium binding white/solid 1536-well plates (Greiner Bio-One North America Inc., Monroe, NC) using a BioRaptr Flying Reagent Dispenser (FRD, Beckman Coulter, Brea, CA). Compounds dissolved in DMSO and positive control (furafyllline) were transferred to the assay plates at 23 nl using a Pintool station (Wako, San Diego, CA). The assay plates were incubated at room temperature for 10 min. Then 2 ul of NADPH regeneration solution was added to each well of the assay plates using an FRD and incubated at room temperature for 1 h. The reaction was stopped by adding 4 ul of detection reagent using an FRD and after 20 min incubation at room temperature the luminescence signal was measured using a ViewLux plate reader (Perkin Elmer, Shelton, CT). Data were expressed as relative luminescence units.
Potency is read from the fitted curve at half-maximal effect.

Structure (SMILES) | Potency
Oc1c(Cl)c(Cl)cc(Cl)c1Cl | 69.1 µM (active)
CCCCCCCCCBr | inactive
CC(Cc1ccc(C(C)(C)C)cc1)CN1C[C@@H](C)O[C@@H](C)C1 (stereo not given in full) | 39.9 µM (active)
Oc1cc(Cl)c(Cl)c(Cl)c1 | 26.8 µM (active)
COP(=O)(OC)SCn1c(=O)oc2cc(Cl)cnc21 | 39.9 µM (active)
O=C(CCCN1CCC2(CC1)C(=O)NCN2c1ccccc1)c1ccc(F)cc1 | inactive
N#CCCO | inactive
[Cl][Sb]([Cl])[Cl] | inactive
Nc1ccccc1C(=O)Oc1ccc2ccccc2c1 | 14.2 µM (active)
O=C(O)C1C2CCC(O2)C1C(=O)O (stereo not given) | inactive
CC(=O)Nc1ccc2c(c1)Cc1ccccc1-2 | 3.22 µM (active)
CC(C)(C)C(O)/C(=C\c1ccc(Cl)cc1Cl)n1cncn1 (stereo not given) | 38.4 µM (active)
CC(C)C1CCC(Cc2ccc(Cl)cc2)C1(O)Cn1cncn1 (stereo not given) | 31.4 µM (active)
COc1ccc(OC)c(CC(C)N)c1 (stereo not given) | inactive
N#CNC#N | inactive
CC(=[OH+])/C=C(/C)[O-].CC(=[OH+])/C=C(\C)[O-].CC(=[OH+])/C=C(\C)[O-].[Fe] | inactive
Nc1ccc(Cl)cc1C(=O)c1ccccc1 | 15.9 µM (active)
C=CCC1=C(C)C(OC(=O)C2C(C=C(C)C)C2(C)C)CC1=O (stereo not given) | 25.9 µM (active)
CN(C)CCc1c[nH]c2ccc(O)cc12 | inactive
O=c1c(C2CC(c3ccc(-c4ccc(Br)cc4)cc3)Cc3ccccc32)c(O)sc2ccccc12 (stereo not given) | inactive

Structure (SMILES) | Potency
Clc1ccc(CCC(Cn2ccnc2)Sc2c(Cl)cccc2Cl)cc1 (stereo not given) | 15.5 µM (active)
O=CC(Br)(Br)Br | 28.2 µM (active)
CSCCCN=C=S | inactive
CC(=O)c1ccc(-c2ccccc2)cc1 | 5.03 µM (active)
O=C(Cl)c1ccc(Cl)cc1 | inactive
CCCCCCCCCCCCCCCCCCn1cc[n+](C)c1 | 56.1 µM (active)
CCCN(CCC)CCc1c[nH]c2ccccc12 | 27.9 µM (active)
CCOP(=S)(OCC)SCS(=O)(=O)CC | 35.6 µM (active)
c1cc[c]([Sb]([c]2ccccc2)[c]2ccccc2)cc1 | inactive
N#Cc1ccccc1N | inactive
c1ccc2cc3c(cc2c1)-c1cccc2cccc-3c12 | 0.197 µM (active)
CN(C)C1CSSSC1 | 63.3 µM (active)
CC(c1ccc(O)cc1)c1ccc(O)cc1 | 37.4 µM (active) and inactive
N#CCc1ccc(Cl)cc1 | 31.7 µM (active)
C[C@]12CC[C@H](O)C[C@H]1CC[C@@H]1[C@@H]2C[C@@H](O)[C@]2(C)[C@@H](C3=CC(=O)OC3)CC[C@]12O | inactive
CC(C)N1C(=O)N(c2ccccc2)CSC1=NC(C)(C)C | 31.7 µM (active)
CC(C)CBr | inactive
COc1cc(C=O)cc2c1[C@H](COC(N)=O)[C@]1(OC(C)=O)ON2C[C@H]2[C@@H]1N2C(C)=O | inactive
C[C@@H]1CC[C@@]2(OC1)O[C@H]1[C@@H](O)[C@H]3[C@@H]4CC[C@H]5C[C@@H](O[C@@H]6O[C@H](CO)[C@H](O[C@@H]7O[C@H](CO)[C@@H](O)[C@H](O[C@@H]8OC[C@@H](O)[C@H](O)[C@H]8O)[C@H]7O[C@@H]7O[C@H](CO)[C@@H](O)[C@H](O[C@@H]8O[C@H](CO)[C@@H](O)[C@H](O)[C@H]8O)[C@H]7O)[C@H](O)[C@H]6O)[C@H](O)C[C@]5(C)[C@H]4CC[C@]3(C)[C@H]1[C@@H]2C | inactive
C[C@@H](Oc1ccc(Cl)cc1Cl)C(=O)O | inactive
